From PubChem BioAssay AID720504 (National Center for Advancing Translational Sciences (NCATS), 2013)
About 10,000 (2.8%) of roughly 360,000 compounds were called active. Roughly 4% stayed inconclusive and do not appear here. Calls come from the whole dose curve; as a rule, active = well fitted inhibition curve with a large enough effect; inconclusive = small, poorly fitted or top-dose-only effect; inactive = flat fitted curve, though single readings scatter. The sample as a whole holds a higher share of actives than the screen did.

molecular target: Serine/threonine-protein kinase PLK1 (Homo sapiens) (UniProt P53350); assay: qHTS for Inhibitors of PLK1-PDB (polo-like kinase 1 - polo-box domain): Primary Screen; details: Plk1 PBD binding of FITC phosphopeptide, fluorescence polarization; note: nearly all actives have a fitted effect of over 65% in size; for Max response, negative = inhibition: series mostly up to about 57 µM
% is set by controls: 0 for no effect and ±100 for the full control effect; potency is the fitted concentration of half-maximal effect.

Serine/threonine-protein kinase PLK1 (Homo sapiens), sequence (P53350 whole entry, looked up, the tested form may be a part): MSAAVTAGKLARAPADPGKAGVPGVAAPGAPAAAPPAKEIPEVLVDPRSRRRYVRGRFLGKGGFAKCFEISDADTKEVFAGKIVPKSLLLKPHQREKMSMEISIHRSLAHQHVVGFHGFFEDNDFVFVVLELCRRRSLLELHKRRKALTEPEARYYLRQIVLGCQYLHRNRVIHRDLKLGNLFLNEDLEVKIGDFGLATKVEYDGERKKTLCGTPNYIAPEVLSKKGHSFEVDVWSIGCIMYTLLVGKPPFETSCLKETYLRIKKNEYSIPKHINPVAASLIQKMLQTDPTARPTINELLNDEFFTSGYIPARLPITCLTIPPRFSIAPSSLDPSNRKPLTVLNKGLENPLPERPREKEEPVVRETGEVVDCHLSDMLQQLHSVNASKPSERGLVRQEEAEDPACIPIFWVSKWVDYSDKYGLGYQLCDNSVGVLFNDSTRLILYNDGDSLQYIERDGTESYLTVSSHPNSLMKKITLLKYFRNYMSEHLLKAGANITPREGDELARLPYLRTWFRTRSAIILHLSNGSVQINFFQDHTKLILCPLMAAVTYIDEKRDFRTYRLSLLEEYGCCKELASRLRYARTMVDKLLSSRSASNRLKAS

Max response, negative = inhibition, inactive:
CC(=O)c1cccc(-c2cnc3c(NC=O)cc(-c4cccc(C(=O)N(C)C)c4)cn23)c1 -7.52%
COc1ccc(C(=O)CCc2ccccc2O)c(OC)c1 -0.281%
COCCNC(=O)C1CCCN(Cc2ccccc2Cl)CC1 (stereo not given) -4.77%
CC(C)NC(=O)N1Cc2cc(C(=O)NCC(F)(F)F)nc(-c3cccc(-c4cc5ccccc5o4)c3)c2[C@@H]1CCO -2.2%
C[C@H]1Cn2cnc(C(=O)N[C@@H](Cc3c[nH]c4ccccc34)C(=O)OC(C)(C)C)c2C(=O)N1 -0.575%
O=C(Nc1ccc2c(c1)OCCO2)C(C1CC1)N1CCC(Cc2ccccc2)CC1 (stereo not given) 1.88%
CCN=C1SC(CC(=O)Nc2ccc(C)cc2)C(=O)N1CC (stereo not given) -1.27%
CC(=O)C1=CCC(c2ccccc2)N(S(=O)(=O)c2ccc(C)cc2)C1 (stereo not given) -15.4%
CC(C)c1ccc(NC(=O)Cn2ncc3ccccc32)cc1 5.15%
O=C(Nc1ccccc1)C1CCN(C(=O)c2ccc(Br)cc2)CC1 1.93%
COc1ccc(OC)c(S(=O)(=O)n2c([N+](=O)[O-])cnc2C)c1 -9.42%
CC1(C(=O)Nc2ccc3c(c2)OCCO3)CSCC(=O)N1CCOc1ccccc1 (stereo not given) 0.116%
c1ccc(Cc2c(-c3ccco3)nc3c4ccccc4ccn23)cc1 -8.74%
COCCCn1c(C(=O)NC2CCCCC2)cc2c(=O)n3cccc(C)c3nc21 -6.64%
Cc1ccc(-n2c(SCC(=O)Nc3ccc4c(c3)OCO4)nnc2-c2ccccn2)cc1 -3.49%
C[C@H](CO)N1C[C@H](C)[C@@H](CN(C)C(=O)c2cnccn2)Oc2ncc(Br)cc2C1=O -5.95%
COCCCNC(NC(=O)c1ccc(OC)cc1)C(Cl)(Cl)Cl (stereo not given) 5.66%
Cc1nc2ccccc2nc1CC(O)(c1ccccc1)c1ccccc1 -15.9%
COc1ccc(C(=O)N2CCCCC2c2cc(C(=O)Nc3ccc(F)c(Cl)c3)no2)cc1 (stereo not given) -10.1%
CSc1ccc(CN2CCC2(C)C(=O)NCc2ccccc2Br)cc1 (stereo not given) 2.74%
COc1ccc(CN(C)C(=O)Cc2ccsc2)c(OC)c1OC -14.4%
CC(=O)NC(c1ccccc1)c1nc(-c2ccccc2C)cs1 (stereo not given) -5.3%
O=C(NCc1ccccc1)C1c2ccccc2OCC(=O)N1C1CC1 (stereo not given) 2.78%
COc1cc(NC(=O)CSC(=S)N2CCCC2)c(OC)cc1Cl -15.5%
C[C@@H]1CN([C@H](C)CO)C(=O)c2cc(-c3ccc(F)cc3)cnc2O[C@H]1CN(C)C(=O)c1ccc(F)cc1 -26.3%
Nc1ccc2c(c1)C(O)c1ccc(Cl)cc1-2 (stereo not given) -6.61%
CCCNC(=S)N1CCC(NC(=O)c2ccc(OC)cc2)CC1 -7.7%
CC[C@@H](C)[C@H](NC(=O)CCc1c(C)c2cc3c4c(oc3c(C)c2oc1=O)CCCC4)C(=O)O -24%
Cc1onc(-c2ccccc2)c1-c1nnc(COC(=O)c2ccc(N(C)C)cc2)o1 5.92%
O=C(C(=O)N1CCC(c2ccccc2)CC1)c1ccccc1 3.91%
COc1ccc(C2=NN(C(=O)CCC(=O)O)C(c3cccs3)C2)cc1OC (stereo not given) -7.47%
CCCNC(=O)C1(C)CCCN(C(=O)c2oc3ccccc3c2C)C1 (stereo not given) -5.78%
COC(=O)c1sc(N2CCN(Cc3ccccc3)CC2)nc1N -4.47%
Cc1cc(C)nc(N(C#N)CC(=O)Nc2ccccc2)n1 -10.2%
CCCCC(O)C1=C[N+](=O)CC=C1 (stereo not given) -14.2%
Cc1ccc([C@H]2N[C@]3(CCCN(Cc4ccccc4)C3=O)[C@H]3C(=O)N(Cc4ccccc4)C(=O)[C@@H]23)cc1 5.77%
Cc1ccc(S(=O)(=O)NN=C2CC(C)(C)CC(=O)C2(C)C)cc1 -5.23%
C[C@@H]1CN([C@@H](C)CO)C(=O)CCCn2nncc2CO[C@@H]1CN(C)S(=O)(=O)c1ccc(-c2ccccc2)cc1 -14.2%
CC(C)=C1SC(N2CCN(c3cccc(C)c3)CC2)=NC1=O -13.5%
COc1ccc([C@H]2C[C@@H](n3cc(COC(=O)c4ccccc4)nn3)[C@H](O)CN2C(=O)c2cccs2)cc1 -9.99%
O=C(NCc1ccccc1)C(c1ccc(F)cc1)N1CCN(C(=O)C2CCCO2)CC1 (stereo not given) 1.19%
CC1CC(NC(=S)N(C)C)CC(C)(C)C1 (stereo not given) -1.25%
COc1ccc(CC(=O)NCc2nnc(SCC(=O)Nc3nccs3)n2C)cc1 3.83%
CCCNC(=O)C1CC(=O)N(c2ccc(OCc3ccccc3)cc2)C1 (stereo not given) 3.86%
C=CCOc1ccccc1CNn1c(C)n[nH]c1=S -12.8%
O=C1[C@H]2[C@@H](c3ccc(C(F)(F)F)cc3)N[C@]3(CCCN(Cc4ccc(Br)cc4)C3=O)[C@H]2C(=O)N1Cc1ccccc1 8.62%
COc1ccc(COC[C@H](CC(C)C)N2CCN(C(=O)c3cccc(C(F)(F)F)c3)CCC2=O)cc1 -20.7%
CCCN1CCN(CCCNC(=O)CN2C(=O)COc3ccccc32)CC1 -2.49%
O=C(Nc1nsc(-c2ccccc2)n1)c1ccncc1 0.306%
C[C@H]1CN([C@@H](C)CO)S(=O)(=O)c2ccc(-c3cccc(F)c3)cc2O[C@@H]1CN(C)C 2.78%
Cc1ccc(NC(=O)C2CCCN2S(=O)(=O)c2cccc3cccnc23)c(C)c1 (stereo not given) -3.33%
CCC1OC(C2CC2)CC2=C1C(=O)OC(C)(C)O2 (stereo not given) -2.05%
NC(c1csc(NC(=O)Nc2cccc(C(F)(F)F)c2)n1)C1CCCCC1 (stereo not given) -5.95%
Cc1ccc(S(=O)(=O)N2CCN(C(=O)N3CCOCC3)CC2)c(C)c1 3.35%
C[C@@H]1CN([C@@H](C)CO)C(=O)c2cc(NS(C)(=O)=O)ccc2O[C@@H](C)CCCCO[C@H]1CN(C)C(=O)Nc1ccc2c(c1)OCO2 -18.5%
O=C(O)c1ccccc1NC(=O)c1ccccc1-c1ccccc1C(=O)O -6.65%
CCc1oc(-c2ccc(OC)cc2)c(C(=O)OCCCCCO)c1C(C)OCCO (stereo not given) -3.22%
CC1(Oc2ccc(Cl)cc2)CCN(Cc2csc3ccccc23)C1 (stereo not given) -4.39%
Cc1ccc(F)c(S(=O)(=O)NC(=O)C2(C)CCN2C(=O)CCc2cccs2)c1 (stereo not given) -3.35%
Cc1cc(C)nc(SCc2nnc(SCC(=O)Nc3ncc(C)s3)n2Cc2ccco2)n1 -1.22%
COc1cc(C)c(S(=O)(=O)N2CCOCC2)c(C)c1C -14.4%
CNC(=O)c1ccc(CN(C)C(=O)c2cc(C3CC3)nc3c2cnn3C(C)C)cc1 -13.7%
O=S(=O)(c1ccc(-c2ccccc2)cc1)N1CCCC1 -5.48%
CC1=C(C(=O)N(C)C)CC(CC(=O)NCCc2ccccn2)C(=O)N1CCC1=CCCCC1 (stereo not given) -5.19%
C=C1C(=O)OC2C1CCC(C)=CCCC1(C)OC21 (stereo not given) -24.4%
CCNC(=O)C1(C)CCN(C(=O)c2ccccc2)C1 (stereo not given) -1.07%

Potency, active:
O=C(Nc1ccc(N2CCOCC2)cc1)c1ccc2c(c1)OCO2 26.7 µM
CC(=O)N1CC[n+]2c(-c3ccc([N+](=O)[O-])cc3)csc21 9.47 µM
CC1=NN(C(=O)Cc2ccc(C)cc2)C(O)(c2cccnc2)C1 (stereo not given) 23.8 µM
COc1cc(C(=S)NCc2ccccc2)cc(Br)c1O 4.23 µM
COc1ccc([C@H]2CC(=O)C=C(c3ccc(CO)cc3)C2)cc1 23.8 µM
CN1C(=O)/C(=N/OC(=O)c2ccccc2Br)c2ccccc21 23.8 µM
Cc1nn(C)cc1N1C(=O)c2cccc3c(N)ccc(c23)C1=O 2.38 µM
COc1ccc(S(=O)(=O)/N=C2\C=C(NS(=O)(=O)c3ccccc3)C(=O)c3ccccc32)cc1 29.9 µM
O=C(c1ccccc1Oc1ccccc1)N1CCN(c2ccc(F)cc2)CC1 26.7 µM
Cc1sc2ncn(CC(=O)NCCCC(=O)N(C)Cc3ccccc3)c(=O)c2c1C 26.7 µM
Cc1ccoc1C(=O)Nc1cccc(Oc2ccccc2)c1 29.9 µM
CCOc1cc(C(=S)N2CCOCC2)ccc1O 7.52 µM
CCc1ccccc1S(=O)(=O)Cc1ccc(C(=O)NCCc2ccccc2)o1 26.7 µM
Cc1cn(C2C=CC(CO)O2)c(=O)[nH]c1=O (stereo not given) 29.9 µM
OCC[C@H]1C[C@@H](O)[C@H](O)[C@@]2(OCCc3ccccc32)O1 21.2 µM
C=CCOc1ccc(/C=C2\SC(=S)N(CCC(=O)O)C2=O)cc1 26.7 µM
O=C1C=CC(=O)N1c1ccc(N2CCCCC2)cc1 3.36 µM
Cc1cc(C)n2nc(SCC(=O)NC(=O)NCc3ccco3)nc2n1 16.8 µM
Cc1ccc(C(=O)Nc2c(-c3ccccc3)[nH][nH]c2=O)cc1 23.8 µM
